According to PubChem BioAssay (NCATS):
Records with an inconclusive call do not appear. A call without a number means that no potency is given here. Unmarked numbers belong to inactive results. Calls of active or inactive are those of the source. Calls follow the shape of the dose curve; as a rule, active = well fitted curve in the direction sought with a large enough effect; inconclusive = small, poorly fitted or top-dose-only effect, or another doubt; inactive = no such curve, though single readings can be large; an effect the other way counts as inactive or inconclusive.

Assays:
[1] = qHTS of pediatric cancer cell lines to identify multiple opportunities for drug repurposing: Primary screen for BT-37 cells (AID 1347094); also: potency is read from the fitted curve at half-maximal effect
Summary of the method: (§1)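 500-1,000 cells/well; 5 h pre-incubation 37 °C/5% CO2; compound pinned; 48 h; CellTiter-Glo, 15 min RT; luminescence. MIPE 11-pt from 0.78 nM, NPC 8-pt from 0.59 nM final. Bortezomib 2.3 µM final as positive control.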

[2] = qHTS of pediatric cancer cell lines to identify multiple opportunities for drug repurposing: Primary screen for NB-EBc1 cells (AID 1347095); also: potency is read from the fitted curve at half-maximal effect
Summary of the method: as §1

[3] = qHTS of pediatric cancer cell lines to identify multiple opportunities for drug repurposing: Primary screen for U-2 OS cells (AID 1347096); also: nearly all actives have a fitted effect of over 50% in size; also: potency is read from the fitted curve at half-maximal effect
Summary of the method: (§2)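 Cells (500-1,000/well) in growth media were settled 5 h at 37 degrees C, then given compounds for 48 h. Viability was read as CellTiter-Glo luminescence. Primary runs used MIPE at 11 points (0.78 nM-46 µM) and NPC at 8 points (0.59 nM-46 µM); follow-ups used 11 points.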

[4] = qHTS of pediatric cancer cell lines to identify multiple opportunities for drug repurposing: Primary screen for Saos-2 cells (AID 1347097); also: nearly all actives have a fitted effect of over 40% in size; also: potency is read from the fitted curve at half-maximal effect
Summary of the method: as §1

[5] = qHTS of pediatric cancer cell lines to identify multiple opportunities for drug repurposing: Primary screen for NB1643 cells (AID 1347099); also: nearly all actives have a fitted effect of over 50% in size
Summary of the method: as §1

[6] = qHTS of pediatric cancer cell lines to identify multiple opportunities for drug repurposing: Primary screen for LAN-5 cells (AID 1347100); also: potency is read from the fitted curve at half-maximal effect
Summary of the method: as §2

[7] = qHTS of pediatric cancer cell lines to identify multiple opportunities for drug repurposing: Primary screen for BT-12 cells (AID 1347101); also: nearly all actives have a fitted effect of over 25% in size; also: potency is read from the fitted curve at half-maximal effect
Summary of the method: (§3)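 Cells (500-1,000/well) rested 5 h, then received compounds for 48 h; metabolically active cells were measured by CellTiter-Glo luminescence. Final concentrations spanned up to 46 µM (MIPE, 11-point) or 0.59 nM-46 µM (NPC, 8-point) in primary screens, 11-point in follow-ups.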

[8] = qHTS of pediatric cancer cell lines to identify multiple opportunities for drug repurposing: Primary screen for Rh18 cells (AID 1347102); also: nearly all actives have a fitted effect of over 65% in size; also: potency is read from the fitted curve at half-maximal effect
Summary of the method: as §2

[9] = qHTS of pediatric cancer cell lines to identify multiple opportunities for drug repurposing: Primary screen for OHS-50 cells (AID 1347103); also: nearly all actives have a fitted effect of over 40% in size; also: potency is read from the fitted curve at half-maximal effect
Summary of the method: as §3

[10] = qHTS of pediatric cancer cell lines to identify multiple opportunities for drug repurposing: Primary screen for RD cells (AID 1347104); also: nearly all actives have a fitted effect of over 55% in size; also: potency is read from the fitted curve at half-maximal effect
Summary of the method: as §1

[11] = qHTS of pediatric cancer cell lines to identify multiple opportunities for drug repurposing: Primary screen for MG 63 (6-TG R) cells (AID 1347105); also: nearly all actives have a fitted effect of over 50% in size; also: potency is read from the fitted curve at half-maximal effect
Summary of the method: as §1

[12] = qHTS of pediatric cancer cell lines to identify multiple opportunities for drug repurposing: Primary screen for control Hh wild type fibroblast cells (AID 1347106);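 also: series mostly up to about 46 µM; a drop in luminescence marks cytotoxicity and a rise apparent proliferation; nearly all actives have a fitted effect of over 55% in size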
Summary of the method: as §2

[13] = qHTS of pediatric cancer cell lines to identify multiple opportunities for drug repurposing: Primary screen for Rh30 cells (AID 1347107); also: series mostly up to about 46 µM; nearly all actives have a fitted effect of over 75% in size
Summary of the method: as §2

[14] = qHTS of pediatric cancer cell lines to identify multiple opportunities for drug repurposing: Primary screen for Rh41 cells (AID 1347108); also: nearly all actives have a fitted effect of over 70% in size; also: potency is read from the fitted curve at half-maximal effect
Summary of the method: as §1

[15] = qHTS of pediatric cancer cell lines to identify multiple opportunities for drug repurposing: Primary screen for SK-N-SH cells (AID 1347098); also: nearly all actives have a fitted effect of over 65% in size; also: potency is read from the fitted curve at half-maximal effect
Summary of the method: as §3

[16] = qHTS of pediatric cancer cell lines to identify multiple opportunities for drug repurposing: Confirmatory screen for NB1643 cells (AID 1347109); also: nearly all actives have a fitted effect of over 45% in size
Summary of the method: as §2

[17] = qHTS of pediatric cancer cell lines to identify multiple opportunities for drug repurposing: Confirmatory screen for A673 cells (AID 1347110);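 also: cells exposed to compound for 48 h before the viability read; nearly all actives have a fitted effect of over 65% in size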
Summary of the method: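 Concentration-response curves came straight from titrations: 11 points (0.78 nM to 46 µM) for MIPE and several concentrations (0.59 nM to 46 µM) for NPC in primary, 11 points in follow-up. Readout: ATP luminescence at 48 h.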

[18] = qHTS of pediatric cancer cell lines to identify multiple opportunities for drug repurposing: Confirmatory screen for SK-N-MC cells (AID 1347111);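 also: potency is read from the fitted curve at half-maximal effect; cells exposed to compound for 48 h before the readout; nearly all actives have a fitted effect of over 70% in size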
Summary of the method: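 Metabolically active cells were quantified by ATP-dependent luminescence (CellTiter-Glo, 15 min at room temperature) following 48 h treatment. Cells had been plated at 500-1,000 per well and settled for 5 h beforehand.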

[19] = qHTS of pediatric cancer cell lines to identify multiple opportunities for drug repurposing: Confirmatory screen for BT-12 cells (AID 1347112); also: nearly all actives have a fitted effect of over 55% in size
Summary of the method: as §2

SMILES | Potency [1] | Potency [2] | Potency [3] | Potency [4] | Potency [5] | Potency [6] | Potency [7] | Potency [8] | Potency [9] | Potency [10] | Potency [11] | outcome [12] | outcome [13] | Potency [14] | Potency [15] | Potency [16] | Potency [17] | Potency [18] | Potency [19]
O=C(O)c1ccccn1 | inactive | inactive | inactive | inactive | inactive | inactive | inactive | inactive | inactive | inactive | inactive | inactive | inactive | inactive |  |  |  |  | 
COc1ccc2cc1Oc1cc3c(cc1OC)CC[N+](C)(C)[C@H]3Cc1ccc(cc1)Oc1c(OC)c(OC)cc3c1[C@@H](C2)[N+](C)(C)CC3 | inactive | inactive | inactive | inactive | inactive |  | inactive | inactive |  | inactive | inactive | inactive | inactive | inactive | inactive |  |  |  | 
Nc1cc(=O)[nH]c(N)n1 | inactive | inactive | inactive | inactive | inactive | inactive | inactive | inactive |  | inactive | inactive | inactive | inactive | inactive |  |  |  |  | 
CC[C@H]1CN2CCc3cc(OC)c(OC)cc3[C@@H]2C[C@@H]1C[C@H]1NCCc2cc(OC)c(OC)cc21 | 389 nM (active) | 750 nM (active) | 1330 nM (active) | 376 nM (active) |  | 335 nM (active) | 347 nM (active) | 2110 nM (active) | 347 nM (active) | 335 nM (active) | 2110 nM (active) |  | inactive | 3760 nM (active) | 433 nM (active) |  |  |  | 
O=C(O)[C@@H]1CSCN1 | inactive | inactive | inactive |  | inactive |  | inactive |  | inactive | inactive | inactive | inactive | inactive |  | inactive |  |  |  | 
NS(=O)(=O)c1cc2c(cc1Cl)NC(CSCc1ccccc1)=NS2(=O)=O | inactive | inactive | inactive |  | inactive | inactive | inactive | inactive | inactive | inactive | inactive | inactive | inactive | inactive | inactive |  |  |  | 
CNCC(O)c1ccc(O)c(O)c1 (configuration not stated) | inactive | inactive | inactive | 26600 nM (active) | inactive | inactive | inactive |  | inactive | inactive | inactive | inactive |  | inactive |  |  |  |  | 
C[C@@H]1C[C@H]2[C@@H]3C[C@H](F)C4=CC(=O)C=C[C@]4(C)[C@@]3(F)[C@@H](O)C[C@]2(C)[C@@]1(O)C(=O)CO | inactive | inactive | inactive | inactive | inactive |  | inactive | inactive | inactive | inactive | inactive | inactive | inactive | inactive | inactive | inactive | inactive | 13100 nM (active) | inactive
CC1(C)[C@@H]2CC[C@@]1(C)C(=O)C2 | inactive | inactive | inactive | inactive | inactive |  | inactive | inactive | inactive | inactive | inactive | inactive | inactive | inactive | inactive |  |  |  | 
N[C@H](C(=O)O)c1ccc(O)cc1 | inactive | inactive | inactive | inactive | inactive |  | inactive | inactive |  | inactive | inactive | inactive | inactive | inactive | inactive |  |  |  | 
C[C@H]1O[C@H](O[C@H]2[C@H](O)[C@@H](O)[C@@H](O[C@H]3[C@H](O)[C@@H](O)[C@H](O)O[C@@H]3CO)O[C@@H]2CO)[C@H](O)[C@@H](O)[C@@H]1N[C@H]1C=C(CO)[C@@H](O)[C@H](O)[C@H]1O | inactive | inactive | inactive | inactive | inactive |  | inactive |  | inactive | inactive |  | inactive | inactive | inactive | inactive |  |  |  | 
Nc1ccc(S(=O)(=O)NC(=O)c2ccccc2)cc1 | inactive | inactive | inactive | inactive | inactive |  | inactive |  | inactive | inactive | inactive | inactive | inactive | inactive | inactive |  |  |  | 
CCC(=O)Nc1ccc(O)cc1 | inactive | inactive | inactive | inactive | inactive |  | inactive |  | inactive | inactive | inactive | inactive | inactive | inactive | inactive |  |  |  | 
CCCCCCCCCCCCOS(=O)(=O)O | inactive | inactive | inactive |  | inactive | inactive | inactive | inactive |  | inactive | inactive | inactive | inactive | inactive | inactive |  |  |  | 
C[C@]12CC[C@@H]3c4ccc(O)cc4CC[C@H]3[C@@H]1CCC2=O | inactive | inactive | inactive |  | inactive | inactive |  |  |  | inactive | inactive | inactive | inactive | inactive | inactive |  |  |  | 
